Measured values published in PubChem BioAssay AID488859 (Sanford-Burnham Center for Chemical Genomics, 2010).
The campaign covered roughly 1,400 compounds. About 970 (69%) were called active. Inconclusive results (about 5%) are left out. Cut-off read from the data, not from the text of the source: active = inhibition above about 45%; inconclusive = no clear call, values can overlap the other calls; inactive = below that. So high a share suggests a set chosen from earlier hits. Not all results are given here.

Each compound was assayed against Ubiquitin-conjugating enzyme E2 N (Homo sapiens) (UniProt P61088) (assay: retested blockers of UBC13 chain formation – biochemical, TR-FRET, single concentration, confirmation (AID 488859)). Details: UBC13 polyubiquitination, at 10 µM, active compounds read high.
Sequence of Ubiquitin-conjugating enzyme E2 N (Homo sapiens) (P61088 whole entry, looked up): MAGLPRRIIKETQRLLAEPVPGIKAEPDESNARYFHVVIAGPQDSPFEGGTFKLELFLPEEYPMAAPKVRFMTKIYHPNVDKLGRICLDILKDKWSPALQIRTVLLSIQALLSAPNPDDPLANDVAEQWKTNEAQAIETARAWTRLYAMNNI

SMILES | inhibition
c1ccc2c(CCN3CCNC[C@H]3Cc3cccc4ccccc34)cccc2c1 | 44.3% (inactive)
COc1ccc(C(CNC(=O)c2cccc(NS(=O)(=O)c3ccc(C)c(F)c3)c2)N2CCCC2)cc1 (stereo unspecified) | 94.5% (active)
O=C(CCCCCN1C(=O)c2cccc3cccc(c23)C1=O)NCc1ccco1 | 50.7% (active)
COc1ccc(/C=N\NC(=O)c2sc(N)nc2C)cc1OC | 110% (active)
Cc1cccc(OCC(O)CN2CCN(CCN3C(=O)c4cccc5cccc(c45)C3=O)CC2)c1C (stereo unspecified) | 101% (active)
NC(=O)NC(CC(=O)NNC(=O)c1ccccn1)c1ccc(Cl)cc1 (stereo unspecified) | 95.3% (active)
CCOCCCNC(=O)c1cn(CC(C)C)c(=O)c2c1c1ccccc1n2C | 37.9% (inactive)
CCOC(=O)[C@@H]1[C@H]2COc3cc(OC)ccc3[C@H]2N2C(=O)N(c3ccc(F)cc3)C(=O)[C@]12C | 1.2% (inactive)
CC(C)n1cnc2c(Nc3cccc(Cl)c3)nc(N(CCO)CCCO)nc21 | 30.6% (inactive)
CN(C)CCCN(C(=O)c1ccc(S(=O)(=O)N2CCCCCC2)cc1)c1nc2ccc(Br)cc2s1 | 107% (active)
CC1CC(C)(C)n2c(O)c(N=NC(N)=S)c3cccc1c32 (stereo unspecified) | 107% (active)
NC(N)=N/N=C/c1ccc(OCc2ccc(Cl)cc2Cl)cc1 | 121% (active)
Cc1cc(C)c(NC(=O)C[N+](C)(C)CC(O)COc2cccc3ccccc23)c(C)c1 (stereo unspecified) | 60.3% (active)
CN(C(=O)CN(CCO)CC(=O)N(C)C(C)(C)Cc1ccccc1)C(C)(C)Cc1ccccc1 | 44.3% (inactive)
COC(=O)c1cc(-c2cccs2)nc2ccccc12 | 18.1% (inactive)
CCOC(=O)C1=C(c2ccccc2)O/C(=C(/C(=O)OC)C(F)(F)F)S1 | 42.4% (inactive)
NC[C@H](Cc1ccccc1)NCCc1cc(C(F)(F)F)cc(C(F)(F)F)c1 | 40.1% (inactive)
O=C(COC(=O)Cn1cnc2ccccc2c1=O)NCc1ccccc1Cl | 57.6% (active)
COc1ccc(-n2nnnc2-c2nc3ccccc3s2)cc1 | 51.1% (active)
COc1ccc2sc(-c3ccccc3OC)c(-c3ccc(OCCN4CCCC4)cc3)c2c1 | 54.8% (active)
CCN1C(=NCc2ccc(OC)cc2)N[C@@H](CCc2ccccc2)[C@H](C(=O)NCc2ccc(OC)cc2)[C@H]1C | 34.8% (inactive)
CC1(C)Cc2ccccc2-c2[nH]c(=S)[nH]c(=O)c21 | 26.2% (inactive)
CCC(C(=O)NC1CCCC1)N(C(=O)c1snc(C(N)=O)c1N)c1ccc2c(c1)OCCO2 (stereo unspecified) | 95% (active)
Cc1ccc(NC(=O)c2cnc(SCC(=O)NCC3CCCO3)n(C)c2=O)cc1 (stereo unspecified) | 95.9% (active)
CCCC[C@@H]1CN=C(N)N1CCc1cc(C(F)(F)F)cc(C(F)(F)F)c1 | 55.4% (active)
O=C(CCCCCn1c(=O)[nH]c2ccccc2c1=O)NCCc1c[nH]c2ccccc12 | 67.3% (active)

SMILES | inhibition
C#CCOCCOCCOCCNc1nc(N2CCN(C(=O)C([C@@H](C)CC)n3cc(C(N)COC(=O)C(F)(F)F)nn3)CC2)nc(N2CCN(C(=O)[C@H](CCCCN)n3cc(C(N)CC(C)C)nn3)CC2)n1 (stereo partly specified) | 103% (active)
NC(N)=Nc1nc(-c2ccccc2)c2cc(Cl)ccc2n1 | 79.9% (active)
CCCCN(CCCC)CCC(O)c1cc2c(Cl)cc(Cl)cc2c2cc(C(F)(F)F)ccc12 (stereo unspecified) | 56.5% (active)
CCN(CC)CCC(c1cc(OC)c(OC)c(OC)c1)c1c(OC)cc(OC)c2c(-c3ccccc3)cc(=O)oc12 (stereo unspecified) | 35.1% (inactive)
Cc1cccc(-n2cnc(C(=O)NNC(=S)Nc3ccccc3)c2)n1 | 107% (active)
OCCNc1nc(Nc2ccc(Cl)c(Cl)c2)nc2ccccc12 | 92% (active)
CCOc1ccc2nc(N(CCCN(C)C)C(=O)c3ccc(C(=O)c4ccccc4)cc3)sc2c1 | 111% (active)
CCOC(=O)c1cccc(NS(=O)(=O)c2c(C(=O)N3CCCCCC3)c(C)n(C)c2C)c1 | 43.9% (inactive)
C#CCOCCOCCOCCNc1nc(N2CCN(C(=O)[C@H](CCCCN)n3cc([C@@H](N)C(C)CC)nn3)CC2)nc(N2CCN(C(=O)[C@H](Cc3ccc(O)cc3)n3cc([C@@H](N)C(C)CC)nn3)CC2)n1 (stereo partly specified) | 105% (active)
Cc1ccc(-c2noc(CCC(=O)Nc3ccccc3N3CCN(C)CC3)n2)cc1 | 92.8% (active)
CCN(CC(=O)NCc1cccs1)C(=O)c1cccc(S(=O)(=O)Nc2ccccc2OC)c1 | 106% (active)
Cc1ccc(C(C(=O)NCC2CCCO2)N(C(=O)c2snc(C(N)=O)c2N)c2ccc(C(C)C)cc2)o1 (stereo unspecified) | 30.4% (inactive)
C[C@@H](CN1CCC[C@H]1CN1C(N)=NC[C@@H]1Cc1ccccc1)N1C[C@@H](Cc2ccccc2)N(CCCC2CCCC2)C1=N | 58.5% (active)
COc1cccc(Cn2cnc3c([N+](=O)[O-])c(C)c(C)cc32)c1 | 63.7% (active)
CSCCC(NC(=O)c1ccc(Cl)cc1Cl)C(=O)NNC(=O)c1csc(N2CCOCC2)n1 (stereo unspecified) | 55.6% (active)
CCN1CCN(CCNC(=O)c2ccc(/C=C3/Sc4ccccc4N(Cc4cccc(C)c4)C3=O)cc2)CC1 | 85.6% (active)
C#CCOCCOCCOCCNc1nc(N2CCN(C(=O)C([C@@H](C)O)n3cc([C@@H](N)CCCCN)nn3)CC2)nc(N2CCN(C(=O)[C@H](CCCCN)n3cc(CN)nn3)CC2)n1 (stereo partly specified) | 113% (active)
O=c1c2c(nc3n1CCCCC3)sc1c(O)cccc12 | 104% (active)
COc1cccc(N(C(=O)c2snc(C(N)=O)c2N)C(C(=O)NCC2CCCO2)c2c[nH]c3ccccc23)c1 (stereo unspecified) | 57.9% (active)
C#CCOCCOCCOCCNc1nc(N2CCN(C(=O)CCCCCCCCCCNC(=O)Cn3cc(CCCCCN)nn3)CC2)nc(N2CCN(C(=O)CCCCCCCCCCNC(=O)[C@H](CO)n3cc(CCCSC)nn3)CC2)n1 | 129% (active)
O=S(=O)(c1ccc(NC(=S)NN=C(C2CC2)C2CC2)cc1)N1CCOCC1 | 60.4% (active)
C#CCOCCOCCOCCNc1nc(N2CCN(C(=O)CCCCCCCCCCNC(=O)[C@H]([C@@H](C)CC)n3cc(CCCCN=C(N)N)nn3)CC2)nc(N2CCN(C(=O)CCCCCCCCCCNC(=O)[C@H](CO)n3cc(CCCSC)nn3)CC2)n1 | 121% (active)
O=c1cc(CO)oc(C(Nc2cccc([N+](=O)[O-])c2)c2ccccn2)c1O (stereo unspecified) | 39.1% (inactive)
COc1ccc(N(C(=O)c2snc(C(N)=O)c2N)C(C(=O)NC2CCCC2)c2ccco2)cc1OC (stereo unspecified) | 96.8% (active)
CN(C)CC(O)COc1ccc(C(C)(C)c2ccc(OCC(O)CN(C)C)cc2)cc1 (stereo unspecified) | 60.5% (active)
